Results with a measured potency or affinity are listed apart. Calls of active or inactive are those of the source.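 Rule for the calls: active = falling signal whose fitted half-effect dose is at or below ten times the top valid dose; inconclusive = flat fit showing a moderate drop, or a poor fit; inactive = the rest.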
Assay: NIH-3T3 viability with fluconazole co-treatment – cell-based, Alamar Blue, dry powder, set 2, cytotoxicity control for antifungal resistance reversal project, dose response (AID 488911)
Settings: 48 h; series mostly up to 26 µM

Row | Structure (SMILES) | outcome
1 | Cc1cc(N2CCN(C(=O)c3ccc(Cl)cc3)CC2)c2ccc(F)cc2n1 | inactive
2 | N#Cc1ccc(N2CCN(C(=O)c3ccc(Cl)cc3)CC2)nc1 | inactive
3 | O=C(c1ccc(Cl)cc1)N1CCN(c2ccnc3ccc(Cl)cc23)CC1 | inactive
4 | O=C(c1ccc(Cl)cn1)N1CCN(c2ccnc3cc(Cl)ccc23)CC1 | inactive
5 | COc1cccc2c(N3CCN(C(=O)c4ccc(Cl)cc4)CC3)cc(C)nc12 | inactive
6 | O=C(c1ccc(Cl)nc1)N1CCN(c2ccnc3cc(Cl)ccc23)CC1 | inactive
7 | COCCC(=O)N1CCN(c2ccnc3cc(Cl)ccc23)CC1 | inactive
8 | Clc1ccc2c(N3CCNCC3)ccnc2c1 | inactive
9 | O=C(c1ccc(Cl)cc1)N1CCCN(c2ccnc3cc(Cl)ccc23)CC1 | inactive
10 | O=C(c1ccc(Cl)cc1)N1CCN(c2ccnc3ccccc23)CC1 | inactive
11 | O=C(c1ccc(Cl)cc1)N1CCN(c2ncnc3nc[nH]c23)CC1 | inactive
12 | O=C(C1CCCC1)N1CCN(c2ccnc3cc(Cl)ccc23)CC1 | inactive
13 | CC(C)CC(=O)N1CCN(c2ccnc3cc(Cl)ccc23)CC1 | inactive
14 | O=C(Nc1ccc(Cl)cc1)N1CCN(c2ccnc3cc(Cl)ccc23)CC1 | inactive
15 | O=C(C1CCC1)N1CCN(c2ccnc3cc(Cl)ccc23)CC1 | inactive
16 | COc1ccc(C(=O)N2CCN(c3ccnc4cc(Cl)ccc34)CC2)cc1 | inactive

Row | Structure (SMILES) | outcome
17 | O=C(c1ccc(F)cc1)N1CCN(c2ccnc3cc(Cl)ccc23)CC1 | inactive
18 | O=C(c1ccccc1Cl)N1CCN(c2ccnc3cc(Cl)ccc23)CC1 | inactive
19 | CC1CN(c2ccnc3cc(Cl)ccc23)CCN1C(=O)c1ccc(Cl)cc1 (stereo unspecified) | inactive
20 | O=C(c1ccc(Cl)cc1)N1CCN(c2ccnc3cc(Cl)ccc23)CC1 | inactive
21 | CC(C)C(=O)N1CCN(c2ccnc3cc(Cl)ccc23)CC1 | inactive
22 | Cc1cc(N2CCN(C(=O)c3ccc(Cl)cc3)CC2)c2ccccc2n1 | inactive
23 | O=C(c1ccc(Cl)cc1)N1CCN(c2ccccn2)CC1 | inactive
24 | O=C(C1CCCCC1)N1CCN(c2ccnc3cc(Cl)ccc23)CC1 | inactive
25 | O=C(c1ccc(Cl)cc1)N1CCNCC1 | inactive
26 | O=C(c1ccc(Cl)cc1)N1CCN(c2ncnc3ccccc23)CC1 | inactive
27 | COc1ccc2c(N3CCN(C(=O)c4ccc(Cl)cc4)CC3)ccnc2c1 | inactive
28 | O=C(c1ccc(Cl)cc1)N1CCN(c2ccncc2)CC1 | inactive
29 | O=C(c1ccc(Cl)cc1)C1CCN(c2ccnc3cc(Cl)ccc23)CC1 | inactive
30 | O=C(c1cccc(Cl)c1)N1CCN(c2ccnc3cc(Cl)ccc23)CC1 | inactive
31 | CCCC(=O)N1CCN(c2ccnc3cc(Cl)ccc23)CC1 | inactive
